Mtb BioA inh: M. tuberculosis BioA enzyme inhibitors, primary screen, biochemical, plate reader, single point, HTS | purified M. tuberculosis BioA enzyme | 7,8-diaminopelargonic acid synthase BioA (Mycobacterium tuberculosis) | 360,000 tested, 0.096% active | AID 602481, 2012 | inhibition, % at 9.99 µM; in the data active = inhibition above about 40%
Mtb FBA inh: Mtb FBA enzyme inhibitors, primary screen, biochemical, fluorescence, strain H37Rv | inhibition, % at 1 µM | 360,000 tested, 2.3% active | AID 588726, 2011 | purified M. tuberculosis FBA, fluorescence read-out;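 also: 0% = vehicle and 100% = reference inhibitor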
Target sequence (P9WQA3 whole entry, looked up): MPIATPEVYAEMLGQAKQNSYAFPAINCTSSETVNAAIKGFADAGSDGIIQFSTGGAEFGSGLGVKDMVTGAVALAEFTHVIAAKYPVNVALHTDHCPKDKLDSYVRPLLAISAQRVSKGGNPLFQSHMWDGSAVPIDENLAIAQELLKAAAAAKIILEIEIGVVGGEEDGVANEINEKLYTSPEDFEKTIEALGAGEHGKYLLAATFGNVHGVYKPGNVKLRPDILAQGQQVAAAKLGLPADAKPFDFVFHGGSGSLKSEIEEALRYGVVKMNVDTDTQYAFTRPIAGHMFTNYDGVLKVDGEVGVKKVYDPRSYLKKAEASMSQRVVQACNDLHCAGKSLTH
Mtb hypoxia inh: PubChem AID 1159583 | M. tuberculosis hypoxia-regulated fluorescent reporter, fluorescence | fluorescence inhibition, % (concentration not given with the values) | 300,000 tested, 0.1% active; in the data active = fluorescence inhibition mostly above about 23%, no sharp cut-off; inactive = mostly below about 17%
GDH-TPI counter-1: GDH-TPI coupling enzyme inhibitors, primary screen, artefact control for M. tuberculosis FBA inhibitor project, biochemical, absorbance, full deck; GDH-TPI coupled enzyme counterscreen, NADH absorbance; inhibition, % at 4.8 µM; 360,000 tested, 1.2% active; in the data active = inhibition above about 30%;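 also: 0% = DMSO wells and 100% = wells lacking the enzyme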
FadD28 binding: inhibitors of FadD28 bisubstrate probe binding, primary screen, biochemical, fluorescence polarization, single point; inhibition, % at 12.5 µM; AID 588549, 2011; 360,000 tested, 0.22% active; Mycobacterium tuberculosis FadD28 fatty-acid-AMP ligase; in the data active = inhibition above about 8.5%, passing the limit was not always enough
Mtb FBA inh conf: M. tuberculosis aldolase blockers, biochemical, fluorescence, strain H37Rv, confirmation; purified M. tuberculosis FBA, fluorescence read-out; inhibition, % at 1 µM; shares compounds with Mtb FBA inh; 5,600 tested, 78% active;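 also: 0% = vehicle wells and 100% = reference inhibitor wells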
GDH-TPI counter-2: GDH-TPI coupling enzyme inhibitors, artefact control for M. tuberculosis FBA inhibitor project, biochemical, fluorescence, high throughput. shares compounds with Mtb FBA inh. GDH-TPI coupled enzyme counterscreen. inhibition, % at 1 µM. 5,600 tested, 81% active; in the data active = inhibition above about 10%
Starred values were filed as active, the others as inactive; · = no result shown; + = active, no number. Shown are actives, neighbours in structure and some others; about 2.9% of the full set was active somewhere. Rule as the data show it, unless noted: active = inhibition above about 27%; inactive = the rest.

SMILES	Mtb BioA inh	Mtb FBA inh	Mtb hypoxia inh	GDH-TPI counter-1	FadD28 binding	Mtb FBA inh conf	GDH-TPI counter-2
N#Cc1c(N)oc(-c2ccco2)c1-c1ccco1	-0.1	32.6*	12.7	11.8	4.6	41.7*	25.7*
COc1ccccc1CNC(=O)C[C@@H]1C[C@H]2c3cc(NC(=O)C4CCOCC4)ccc3O[C@H]2[C@@H](CO)O1	-1.7	·	·	·	·	·	·
C[C@H](CO)N1C[C@H](C)[C@H](CN(C)Cc2ccc(C(=O)O)cc2)OCCCC[C@H](C)Oc2ccc(NC(=O)c3ccncc3)cc2C1=O	1.3	·	·	·	·	·	·
CNC(=O)/C(C#N)=C/c1c(N2CCN(c3ccc(OC)cc3)CC2)nc2c(C)cccn2c1=O	3.5	36.7*	16.2	11.5	-2.1	+	142.4*
C[C@H](CO)N1C[C@H](C)[C@H](CN(C)C(=O)Nc2ccccc2)Oc2ccc(NC(=O)Cn3cnnn3)cc2CC1=O	-1.9	·	·	·	·	·	·
NN=C(c1ccccc1)c1ccccc1	-0.7	-0.2	6.0	14.5	-1.5	·	·
c1cc(Nc2ncnc3sc4c(c23)CCC4)ccn1	3.1	60.1*	-6.1	5.0	-1.5	8.5	-4.2
c1csc(-c2nc3ccccc3s2)c1	0.6	39.4*	0.5	7.3	-1.0	-1.4	-3.4
COc1ccc(S(=O)(=O)N[C@H]2C=C[C@@H](CC(=O)N3CCc4ccccc4C3)O[C@H]2CO)cc1	-1.8	·	·	·	·	·	·
O=C(CN1C(=O)NC2(CCCCC2)C1=O)Oc1ccc2c(C(F)(F)F)cc(=O)oc2c1	-2.3	31.2*	·	6.5	-1.1	106.7*	70.5*
O=c1c2c(nc3c(-c4ccc(Cl)cc4)c[nH]n13)CCC2	12.2	44.1*	-1.2	5.1	-4.7	31.9*	27.6*
Cc1ccc(C=NNC(=O)c2ccc(NC(=O)c3ccc(Cl)cc3)cc2)o1	·	·	6.1	·	·	·	·
COc1ccc(-c2cc3nc(-c4ccccc4)cc(N4CCN(C(=O)c5ccsc5)CC4)n3n2)cc1	-1.4	3.2	·	-2.8	-2.2	·	·
Cc1ccc(NC(=O)Cn2nnc(C(=O)NCc3ccco3)c2N)cc1	-2.4	-5.8	5.2	-4.3	-0.9	·	·
N#Cc1ccc(-c2ccc3c(c2)OCO3)nc1SCC(=O)OCc1ccccc1	0.4	60.3*	8.2	4.6	-1.4	67.0*	43.7*
O=[N+]([O-])c1cccc(C=NN=C2c3ccccc3-c3ccccc32)c1	·	30.0*	·	9.5	-1.8	143.9*	108.6*
Cc1c(Cc2ccccc2)c(=O)oc2cc(OC(C)C(=O)NCC3CCC(C(=O)O)CC3)c(Cl)cc12 (stereo not given)	9.8	33.5*	·	28.4	-0.8	+	189.9*
C[C@@H]1CN([C@@H](C)CO)C(=O)c2cc(NC(=O)Nc3ccc(C(F)(F)F)cc3)ccc2O[C@@H](C)CCCCO[C@H]1CN(C)S(=O)(=O)c1ccc(Cl)cc1	-0.1	·	·	·	·	·	·
CO[C@H](CN(C)Cc1nccs1)[C@H](C)CN([C@@H](C)CO)S(=O)(=O)c1ccc(C)cc1	0.7	·	·	·	·	·	·
Cc1ccc(Cn2cccc(-c3nc4ccccc4s3)c2=O)cc1	·	54.5*	7.7	18.3	0.4	114.6*	107.0*
COc1ccc2c(c1)c(C(=O)NN=Cc1ccccc1Cl)c(C)n2C	·	·	9.4	·	·	·	·
Cc1ccc2nc(-c3ccc(NC(=O)CN4C(=O)c5ccccc5C4=O)cc3)sc2c1	-1.2	34.2*	15.7	8.7	-2.4	-6.0	-6.5
O=C(Nc1ccc([N+](=O)[O-])cn1)c1ccc(Br)o1	-1.7	95.1*	-3.0	27.1	-1.3	0.1	-4.3
Cc1ccccc1C1N=C2Oc3ccccc3C=C2C(=O)N1 (stereo not given)	·	95.9*	·	·	-1.9	70.2*	52.2*
CCN1[C@H](C(=O)N(C)C)[C@@H](CO)[C@@H]2Cn3c(ccc(-c4ccccc4OC)c3=O)[C@@H]21	-1.5	·	·	·	·	·	·
SMILES	Mtb BioA inh	Mtb FBA inh	Mtb hypoxia inh	GDH-TPI counter-1	FadD28 binding	Mtb FBA inh conf	GDH-TPI counter-2
OC1CNc2c(ccc3ccccc23)C1 (stereo not given)	·	101.2*	8.4	6.9	-2.2	175.1*	153.6*
CN(C)CCN(Cc1cc2cc3c(cc2[nH]c1=O)OCO3)C(=S)NCC1CCCO1 (stereo not given)	·	50.3*	7.9	21.7	-0.1	-0.5	-3.9
O=C(CSc1nnc(-c2ccccn2)n1Cc1ccccc1)N1CCCC1	-3.0	84.0*	10.1	-1.9	-0.6	101.3*	68.4*
Cc1ccccc1N=Nc1ccc(O)c2ncccc12	-1.5	1.0	3.7	9.3	-2.5	·	·
CCOC(=O)CCc1c(C)c2ccc(OCC(=O)OC(C)C)cc2oc1=O	2.0	66.7*	22.0	12.6	0.9	54.1*	41.4*
COc1ccc(C2Nc3ccccc3C(=O)N2NS(C)(=O)=O)c(OC)c1 (stereo not given)	1.2	27.7*	2.5	4.3	-3.3	12.3	1.1
O=C(NCCCN1CCOCC1)c1ccc2c(c1)N(Cc1ccc(F)cc1)CCS2	-0.1	94.0*	-5.0	10.9	0.8	178.2*	133.6*
O=C(O)C1CCN(C(=O)COc2ccc3c4c(c(=O)oc3c2)CCC4)CC1	1.4	41.0*	·	15.7	1.3	124.2*	78.8*
O=C(OCC#CCSc1nnc(-c2cccc3ccccc23)o1)c1ccc2ccccc2c1	-2.2	1.6	20.1	22.4	-3.7	·	·
N#Cc1ccc(-c2nc3ccc(Br)cn3c2Cc2ccccc2C(F)(F)F)cc1	-2.4	0.6	·	·	-0.8	·	·
CCC1CCCCN1S(=O)(=O)c1ccc(C(=O)Nc2nnc(-c3cccs3)o2)cc1 (stereo not given)	0.6	2.2	7.2	67.6*	1.3	·	·
CNC[C@@H]1Oc2ccc(NS(=O)(=O)c3ccc(OC)cc3)cc2C(=O)N([C@@H](C)CO)C[C@H]1C	-0.4	·	·	·	·	·	·
CCOc1ccc2nc(NCCCNS(=O)(=O)c3ccccc3)c(C#N)cc2c1	-0.1	36.6*	-4.3	3.4	0.2	98.4*	64.1*
c1coc(-c2nnc3n2C2(CCCC2)Cc2ccccc2-3)c1	-2.3	6.3	4.5	10.7	-2.6	·	·
Cn1c(C(=O)N[C@@H](Cc2ccccc2)C(=O)O)cc2cc(F)ccc21	0.4	8.4	-6.0	-9.5	-4.2	·	·
CCOc1ccc2oc(-c3ccccc3)c(C(=O)O)c2c1	-0.4	+	·	6.0	-2.0	·	·
Nc1ccc(Cl)c(-c2nc3ncccc3o2)c1	0.1	0.5	-2.2	12.4	-2.7	·	·
O=C1NC(c2ccco2)Nc2ccccc21 (stereo not given)	-2.4	42.8*	·	1.9	-3.0	57.0*	49.2*
